# Screening data (PubChem)
# Bfl-1 A1 inh – inhibitors of the anti-apoptotic protein A1, read as caspase activation | MEF A1-2A-BIM cells, Caspase-Glo 3/7 luminescence, 3 h; percent of clofoctol response, vehicle zero | caspase activation, % (no concentration beside the values) | 330,000 tested, 0.066% active | AID 2462;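 active means over half of replicate activation scores above 10%, or exactly half above 10 with the replicate mean above 10; inconclusive means replicate mean below 10 yet half the replicates above 10; inactive means over half of replicates below 10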
# Beta2AR agonist – agonists of human beta-2 adrenergic receptor inducing internalization; P07550; Am2.2-beta2AR cells, FAP receptor internalization, flow cytometry; response, % (no concentration beside the values); 340,000 tested, 0.43% active; AID 504454;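 active means response above a set limit, near 3 SD of response in nonfluorescent compounds, cut at about 42% in these data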
# Target sequence (P07550 whole entry, looked up): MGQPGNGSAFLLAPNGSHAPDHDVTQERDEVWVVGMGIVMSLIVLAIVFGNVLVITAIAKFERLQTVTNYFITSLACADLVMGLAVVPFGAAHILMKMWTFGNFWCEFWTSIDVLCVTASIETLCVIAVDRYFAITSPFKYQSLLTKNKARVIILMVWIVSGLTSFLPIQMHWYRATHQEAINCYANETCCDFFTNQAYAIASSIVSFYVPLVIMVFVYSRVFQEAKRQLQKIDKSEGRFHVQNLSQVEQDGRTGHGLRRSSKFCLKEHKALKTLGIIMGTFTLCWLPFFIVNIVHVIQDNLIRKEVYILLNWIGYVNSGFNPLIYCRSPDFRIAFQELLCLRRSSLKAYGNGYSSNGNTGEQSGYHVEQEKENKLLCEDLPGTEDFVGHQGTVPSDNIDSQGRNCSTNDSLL
# Dyrk1A ADPGlo – Dyrk1A (rat) kinase inhibition. ADP-Glo luminescence, NFATc1 peptide. 310,000 tested, 0.43% active. inhibition, % at 12.5 µM. AID 504441; in the data active means inhibition above about 50%;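 further: plate controls were vehicle with enzyme for no effect and no enzyme for full effect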
# dFosB act-1 – enhances mouse delta FosB homodimer DNA binding. 340,000 tested, 0.99% active. P13346. activation, % at 25 µM. purified delta FosB, TAMRA-CDK5 oligo fluorescence polarization; percent of positive-control signal above neutral wells;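 active means mean activation above about 17%, with every replicate also reaching it, limit read from the data, passing the limit was not always enough; inconclusive means only one of the two conditions met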
# dFosB act-2 – activators of mouse delta FosB homodimer DNA binding; shares compounds with dFosB act-1; purified delta FosB, TAMRA-CDK5 oligo fluorescence polarization; normalised: neutral wells 0, positive control 100; activation, % at 24.9 µM; 2,400 tested, under 10 active; AID 588690;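 active means highest replicate activation at or above 34% and every replicate reaching that threshold; inconclusive means meets only one of the two criteria; inactive means meets neither criterion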;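 further: higher polarization means more probe DNA bound by delta FosB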
# An asterisk follows results filed as active; ? = inconclusive; nt = no result shown. A selection: hits, their analogues and other compounds. The true share with any hit is near 1.6%.
SMILES,Bfl-1 A1 inh,Beta2AR agonist,Dyrk1A ADPGlo,dFosB act-1,dFosB act-2
Cc1ccccc1C(=O)Nc1nnc(CC(=O)N/N=C/c2ccncc2)s1,0.2,-10.2,nt,38.3*,-0.1
COCC(=O)N1CCC(Oc2ccc(C(=O)N(C)C(C)c3ccon3)cc2)CC1 (stereo not drawn),-1.2,3.6,-2.6,2.2,nt
O=C(Cn1nc(C(=O)O)c2ccccc2c1=O)Nc1cccc(S(=O)(=O)N2CCOCC2)c1,-0.2,0.4,5.4,-18.6,nt
CCN(CC)c1ccc2nc3c4ccccc4c(=O)cc-3oc2c1,-6.1,nt,nt,nt,nt
O=C(O)c1nn(-c2ccccc2)nc1-c1nn(-c2ccccc2)nc1C(=O)O,0.3,-1.8,-4.8,-7.2,nt
COC(=O)c1ccc(OCC(=O)Nc2ccsc2C(=O)OC)cc1,-3.1,4.4,3.5,35.7*,2.4
Cc1c(C(=O)OCC(=O)Nc2ccc(S(N)(=O)=O)cc2)oc2c1ccc1ccccc12,2.4,-1.1,11.3,28.6*,2.4
CCc1nc2nc(C)c(NS(=O)(=O)c3ccc(Cl)cc3)c(=O)n2[nH]1,-0.3,10.4,-5.5,2.4,nt
Cc1c(Br)cnn1C(C)C(=O)N1CCN(c2ccccc2F)CC1 (stereo not drawn),-0.2,-2.6,-4.7,-10.3,nt
CC1CN(C(=O)/C=C/c2ccc(SC(F)F)cc2)CC(C)O1 (stereo not drawn),0.7,-2.7,-2.4,2.8,nt
O=C(Nc1ccc(Cl)cc1)Nc1nc(-c2ccccc2O)cs1,-1.1,-0.6,5.2,-3.3,nt
COc1cc(NC(=O)CSc2nc(C3CC3)nc3ccccc23)cc(OC)c1,-0.2,4.0,0.7,87.7*,3.8
CCn1c(C)c(C)c2cc(C(=O)NCCCN3CCCCC3C)ccc21 (stereo not drawn),0.8,10.8,2.9,6.1,nt
Cc1cccc2sc(N(CCN(C)C)C(=O)c3ccc4ccccc4c3)nc12,1.2,-1.4,-5.4,7.5,nt
O=C(Nc1cccc(Oc2c(F)c(F)c(F)c(F)c2F)c1)N1C[C@@H]2C[C@@H](C1)c1cccc(=O)n1C2,0.0,-1.7,-1.5,-15.7,nt
O=C(Nc1ncccc1O)c1c(O)c2ccccc2[nH]c1=O,-0.4,0.4,-6.6,1.6,nt
O=C(CCCC(=O)Nc1ccccc1Br)N/N=C/c1c(F)cccc1Cl,-0.5,6.6,-3.2,26.6*,4.9
O=C(O)CC1(O)C(=O)N(Cc2ccccc2)c2ccccc21 (stereo not drawn),0.4,-3.1,0.8,6.4,nt
Cc1ccc2nc(N(CCN(C)C)C(=O)c3ccc4ccccc4c3)sc2c1,0.3,1.2,0.0,26.5*,5.7
CCCCNc1cc(Cl)nc(N)n1,-0.3,7.4,-10.1,-8.5,nt
Cc1ccc(C)c(S(=O)(=O)NC(C)C(=O)NCc2ccccn2)c1 (stereo not drawn),-0.4,-0.9,2.6,0.9,nt
COc1cc(S(=O)(=O)Nc2ccc(C)cc2)ccc1N=Cc1c(C)c(C#N)c(=O)n(C)c1O,2.3,9.4,0.0,127.6*,-2.5
O=C(Nc1cccnc1Cl)c1cc(-c2ccc(O)cc2)on1,-2.7,-2.2,0.8,29.4*,-25.3
COc1ccc(NC(=O)CCCn2c(=O)c3sccc3n(Cc3ccc(C)cc3)c2=O)cc1,1.7,-3.9,-6.2,29.2*,-1.3
COc1cc(-c2cc3nc(C)c(C)c(=O)n3[nH]2)cc(OC)c1OC,1.4,-2.5,-4.1,21.6*,4.5
SMILES,Bfl-1 A1 inh,Beta2AR agonist,Dyrk1A ADPGlo,dFosB act-1,dFosB act-2
CCOC(=O)N1CCN(C(=O)COC(=O)c2ccc(S(=O)(=O)N(CC)CC)cc2)CC1,1.2,0.1,4.6,6.7,nt
CCOc1ccc(-c2c(C(=O)N/N=C/c3sccc3C)nnn2-c2nonc2N)cc1,-1.1,-8.8,7.2,21.7*,-0.9
CCC(c1ccc(O)c(O)c1)C(CC)c1ccc(O)c(O)c1 (stereo not drawn),nt,4.9,19.1,-9.1,nt
CSc1nc2ccc3nc(NC(=O)C4COc5ccccc5O4)sc3c2s1 (stereo not drawn),0.0,0.0,43.4,70.1*,-0.8
Cc1cccc(C)c1NC(=O)Cn1nc(-c2ccccc2)nc1-c1ccccc1,0.1,-4.3,-3.7,45.3*,1.2
COc1ccc(NS(=O)(=O)c2cccc(C(=O)NN=Cc3ccc(OC)cc3OC)c2)cc1,0.9,-0.7,-4.3,25.8*,0.3
CC(C)C(=O)Nc1cccc(NC(=S)NC(=O)c2ccc(Cl)cc2)c1,-0.3,-2.7,2.0,27.5*,0.6
Cc1c(Cl)cccc1NC(=O)NCc1ccc(F)cc1,0.4,-8.6,nt,27.8*,-2.5
COC(=O)c1ccc2c(=O)n(Cc3ccco3)c(SCC(=O)Nc3ccccc3Cl)nc2c1,-0.7,2.4,-6.8,-5.6,nt
CCc1ccc(NC(=O)CCCNC(=O)Cn2cnc3sc(C)c(C)c3c2=O)cc1,-0.1,-7.2,3.6,31.6*,0.3
COc1ccccc1NS(=O)(=O)c1ccc(NC(=O)N2CCCCC2)cc1,0.6,-5.2,-2.7,-12.0,nt
COc1ccc(C2CC(=O)CCN2S(=O)(=O)c2ccc(C)cc2)cc1 (stereo not drawn),nt,8.8,-2.8,2.2,nt
CCOc1cccc2sc(N(CCN(C)C)C(=O)c3cc4ccccc4cc3OC)nc12,0.4,21.3,4.0,?,nt
Cc1ccc(CNC(=O)c2cc3c(=O)n4ccccc4nc3n(Cc3ccco3)c2=N)cc1,0.7,7.0,1.4,25.2*,0.0
COC(=O)c1cc(OC)c(OC)cc1NC(=O)c1cc(OC)cc(OC)c1,0.0,15.7,0.3,23.2*,-4.2
COc1cc(NC(=O)c2cc(-c3ccc4c(c3)OCO4)on2)cc(OC)c1OC,0.1,-8.3,-7.0,-4.5,nt
Fc1ccccc1OCCCCN1CCCCC1,1.1,2.1,0.3,-4.1,nt
Cc1onc(-c2ccccc2)c1C(=O)NC(=S)NNC(=O)c1ccncc1,0.2,7.8,1.3,-9.6,nt
COc1ccc(C2=CN3CCCCC3CC2=O)cc1OC (stereo not drawn),-0.8,-2.0,2.1,-0.5,nt
C=CCNC(=O)c1cc2c(=O)n3ccccc3nc2s1,-5.7,-18.9,4.8,-8.6,nt
CC(=O)c1ccc(NC(=O)c2cccs2)cc1,-4.4,-12.5,1.4,-7.8,nt
Cc1cc(C)c(NC(=O)CSc2nc3ncc(Br)cc3[nH]2)c(C)c1,0.2,-10.3,-0.9,30.4*,-1.1
CN(CC(=O)Nc1ccc(Cl)c(C(F)(F)F)c1)C(=O)c1cc(-c2ccncc2)nc2ccccc12,-0.4,19.0,14.0,65.7*,0.4
CCN1CCN(C(=O)c2cc(S(=O)(=O)N3CCCCC3)ccc2Cl)CC1,-0.9,1.1,-10.7,-4.8,nt
O=C1C2=C(NC(=S)NC2c2ccc(Cl)cc2)NC(c2ccc(Cl)cc2)N1c1ccc(Cl)cc1 (stereo not drawn),0.6,17.6,-2.2,82.1*,-0.1
Cc1nnsc1C(=O)NNC(=O)c1cccc2ccccc12,-0.8,-0.6,nt,1.8,nt
COc1ccccc1NC(=O)Cn1nnc(C(=O)Nc2ccccc2)c1N,0.7,-6.2,4.8,33.3*,6.4
O=C(Nc1ncc(Cc2ccccc2Cl)s1)c1ccc(-c2cccc([N+](=O)[O-])c2)o1,0.0,10.1,30.6,21.7*,4.0
